RGS4-Gao reg = modulators of RGS4 binding to Galphao, primary screen, biochemical, multiplexed bead flow cytometry; Guanine nucleotide-binding protein G(o) subunit alpha (Homo sapiens), P09471; actives lie on both sides; binding response (% of control), % at 10 µM; hit rate 0.33% among 220,000; AID 1415, 2008; in the data active = binding response below about 49% or above about 150%; inactive = in between;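 also: fluorescent Galphao activated with aluminum fluoride binding bead-coupled RGS4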
Avidin fluor = green autofluorescence of compounds with avidin beads – biophysical, 488/530 nm, flow cytometry, artefact control, profiling panel; hit rate 0.38% among 220,000; AID 1775, 2009; compound fluorescence 488/530 nm; active compounds read high; fluorescence (KMESF) at 10 µM; in the data active = fluorescence above about 47
RGS8-Gao reg = RGS8-Galphao binding modulators, primary screen, biochemical, multiplexed bead flow cytometry | Guanine nucleotide-binding protein G(o) subunit alpha (Homo sapiens), P09471 | actives lie on both sides | response (percent of control binding), % at 10 µM | hit rate 0.34% among 220,000 | AID 1423, 2008; in the data active = response below about 60% or above about 140%; inactive = in between;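 also: Galphao activated as the GDP aluminium fluoride complex binding bead-coupled RGS8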
RGS16-Gao HTS = modulators of RGS16 binding to Galphao, primary screen, biochemical, human proteins, multiplexed bead flow cytometry. Regulator of G-protein signaling 16 (Homo sapiens) + Guanine nucleotide-binding protein …. bead-based flow cytometry RGS16-Galphao binding, fluorescence; actives lie on both sides. binding response (% of control), % at 10 µM. hit rate 0.38% among 220,000. AID 1441, 2008; call rule not given here;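 also: Galphao activated by GDP with aluminum fluoride before binding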
Target sequence (O15492 whole entry, looked up): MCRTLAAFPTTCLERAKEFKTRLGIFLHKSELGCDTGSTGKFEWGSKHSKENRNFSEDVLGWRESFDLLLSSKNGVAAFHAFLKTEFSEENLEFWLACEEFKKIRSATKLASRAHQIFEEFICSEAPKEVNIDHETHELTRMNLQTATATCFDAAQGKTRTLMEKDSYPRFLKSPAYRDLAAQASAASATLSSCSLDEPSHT
Target sequence (P09471 whole entry, looked up): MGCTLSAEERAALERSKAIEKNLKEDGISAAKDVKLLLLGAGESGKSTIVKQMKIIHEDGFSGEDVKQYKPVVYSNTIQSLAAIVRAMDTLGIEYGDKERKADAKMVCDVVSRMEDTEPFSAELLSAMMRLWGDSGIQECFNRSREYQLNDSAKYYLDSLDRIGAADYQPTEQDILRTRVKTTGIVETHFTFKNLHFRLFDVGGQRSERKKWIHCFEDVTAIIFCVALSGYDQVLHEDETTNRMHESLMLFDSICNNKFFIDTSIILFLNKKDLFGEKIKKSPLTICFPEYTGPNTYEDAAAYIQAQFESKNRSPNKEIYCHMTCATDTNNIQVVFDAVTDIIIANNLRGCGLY
GSH bead fluor = compound fluorescence on glutathione beads, profiling panel, artefact control, biophysical, 488/530 nm, flow cytometry | GSH beads flow cytometry, compound fluorescence 488/530 nm; active compounds read high | hit rate 0.25% among 190,000 | fluorescence (KMESF) at 10 µM | AID 1776, 2009; in the data active = fluorescence above about 89;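 also: glutathione beads carrying GST-tagged Bcl family fusion proteins plus one bare bead set; values are compound well signal with DMSO vehicle wells as background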
RGS7-Gao = RGS7-Galphao binding modulators, primary screen, biochemical, multiplexed bead flow cytometry; Guanine nucleotide-binding protein G(o) subunit alpha (Homo sapiens), P09471; actives lie on both sides; binding response (% of control), % at 10 µM; hit rate 0.35% among 220,000; AID 1439, 2008; in the data active = binding response below about 49% or above about 150%; inconclusive = no clear call, values can overlap the other calls; inactive = in between;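 also: fluorescent Galphao held in activated GDP-AlF4 state binding bead-coupled RGS7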
Starred values were filed as active, the others as inactive; ? = inconclusive; . = no result shown; [ ] = dose if it differs, or a comment. In the library only some 1.2% were active in any assay of this set; here they are far more common.

SMILES	RGS4-Gao reg	Avidin fluor	RGS8-Gao reg	RGS16-Gao HTS	GSH bead fluor	RGS7-Gao
CCOC(=O)C1=C(c2ccccc2)N(C)C(=O)NC1c1ccc(OC(F)F)c(OC)c1 (stereo not given)	104	56*	100	107	13	123
COC(=O)C1=C(C)OC(N)=C(C#N)C1c1cc(C)sc1C (stereo not given)	104	7	108	103	273*	112
O=C(COC(=O)Cn1cnc2ccccc21)NCCC1=CCCCC1	104	8	103	101	257*	106
N#Cc1nc(COc2ccc(-c3ccccc3)cc2)oc1NCCCN1CCOCC1	110	233*	96	105	12	96
COC(=O)CCN(C(=O)c1cccc(OC(C)=O)c1)c1ccccn1	104	4	104	106	34	102
CC(=O)c1cc2c(cc1NC(=O)c1ccc(C)cc1)OCO2	102	16	102	103	18	104
Cc1cccc(NC(=S)N2CCC(c3nc4ccccc4o3)CC2)c1C	48*	2	55*	38	30	42*
CCN(CC)CCCN(Cc1cc2cc3c(cc2[nH]c1=O)OCCO3)C(=O)Nc1ccccc1	102	54*	98	103	14	106
COc1ccccc1NC(=O)NCCC1=CCCCC1	98	3	101	100	10	100
CCOC(=O)C(C)Sc1nc2c([nH]c3ccccc32)c(=O)n1C (stereo not given)	100	7	100	103	15	100
O=C(Cn1cccc1C(=O)c1ccccc1)NCc1ccc(Cl)cc1	101	11	100	103	20	99
COc1ccc(N2CCN(C(=O)COc3ccc4ccccc4c3)CC2)cc1	105	53*	103	104	17	106
CC(C)(C)C(=O)N(CCN(C(=O)C(C)(C)C)c1ccccc1)c1ccccc1	111	50*	103	109	17	113
O=C(Nc1ccc2c(c1)OCO2)[C@@H]1[C@@H]2C(=O)N(C3CCCCC3)C(=O)[C@@H]2C2c3ccccc3C=CN21 (stereo not given in full)	110	8	84	101	237*	81
Cc1ccc(-c2ccc(OCC(=O)N3CCOCC3)cc2)cc1	101	16	106	103	31	104
Cn1c(N)c(C(=O)CSc2nc3ccccc3c(=O)n2Cc2ccccc2)c(=O)n(C)c1=O	145	49*	101	139	.	?
O=C(NCc1ccccn1)c1nc(-c2ccc(C(F)(F)F)cc2)no1	99	9	101	104	21	97
Cc1ccc(NC(=O)CN(C)S(=O)(=O)c2cccc3cccnc23)cc1	100	4	74	130	20	64
CSc1nc2ccc(S(=O)(=O)N3CCCCC3)cc2s1	106	50*	103	107	24	107
CCCC(=O)Nc1ccc(C(=O)NCc2ccccc2Cl)cc1	99	4	100	87	137*	95
COc1nc(Nc2ccc(C(C)=O)cc2)nc(OC)n1	188*[activator]	76*	94	239	33	149
CCOC(=O)c1cccc(-n2c(C)nc3ccccc3c2=O)c1	96	13	91	73	29	100
COc1cccc(C(=O)N2CCN(C(=O)Cc3ccccc3)CC2)c1	95	54*	104	104	22	107
Cc1nnc(N(C)C(=O)c2ccc3c(c2)OCO3)s1	97	6	90	74	9	93
O=C(O)CCNc1cc2ccccc2cc1C(=O)O	105	6	96	92	255*	102
SMILES	RGS4-Gao reg	Avidin fluor	RGS8-Gao reg	RGS16-Gao HTS	GSH bead fluor	RGS7-Gao
Cc1cc2nc(C3CCN(C(=S)NCCCOC(C)C)CC3)[nH]c2cc1C	100	9	105	116	15	103
CC(=O)NC1CC(C)(C)N(OC(C)=O)C(C)(C)C1	111	53*	105	114	36	133
Cc1cc2occ(CC(=O)O)c2cc1C	97	7	101	95	234*	98
O=c1c2ccccc2c2ccccc2c(=O)n1Cc1ccco1	101	34	103	108	19	102
Cn1c(=O)c2c(ncn2CC(=O)Nc2ccccc2Sc2ccccc2)n(C)c1=O	105	14	101	104	15	102
O=C(C1CCCO1)N1CCN(Cc2c(O)ccc3ccccc23)CC1 (stereo not given)	104	61*	100	101	16	113
CC(C)NC(=O)C(=O)NNC(=O)C12CC3CC(CC(C3)C1)C2	82	7	89	73	109*	101
O=C(c1cc([N+](=O)[O-])ccc1N1CCOCC1)N1CCOCC1	96	1	89	70	9	98
C[C@@]12CC(=O)NC1N(C(=O)c1ccccc1)C(c1ccccc1OC(=O)c1ccccc1)C2 (stereo not given in full)	100	7	100	105	250*	103
O=C(NC(=S)NCCC1=CCCCC1)c1cccnc1	100	9	100	101	9	100
O=C(/C=C/c1ccco1)NCc1ccc(F)cc1	105	10	100	102	20	100
Cc1ccc(S(=O)(=O)N(CC(=O)N2CCCCCC2)c2ccccc2)cc1	100	9	101	101	34	99
Cc1c(Cl)c([N+](=O)[O-])nn1CC(=O)NC(C)C1CC2CCC1C2 (stereo not given)	99	34	97	101	10	100
CCOC(=O)CSc1nc2cc3c(cc2cc1C)OCO3	114	72*	98	97	12	140
C=CCn1c(CCNC(=O)c2ccccc2F)nnc1SCc1nc2ccccc2c(=O)[nH]1	100	13	98	99	35	100
COC(=O)C(C)N1C(=O)S/C(=C/c2cc(C)n(-c3ccccn3)c2C)C1=O (stereo not given)	104	8	104	98	267*	101
O=C(O)C1C2CC3C(OC(=O)C31)C2Cl (stereo not given)	102	6	106	115	7	103
CCOc1ccc(-n2c(C)nc3cc(C(=O)NCCN4CCOCC4)ccc32)cc1	100	7	101	100	104*	96

Bioassay records from PubChem BioAssay.
